Assay outcomes as filed in PubChem BioAssay.
The list is not random: actives were taken first. Their share in the collection is about 3.6%.
TRHR ag = qHTS for Small Molecule Agonists and Allosteric Enhancers of Human TRH Receptor: Primary Screen for Agonists; AID 493084, 2011; Thyrotropin-releasing hormone receptor (Homo sapiens), P34981; TRHR cells, calcium flux fluo-8, FDSS agonist mode; 0.18% of 360,000 active; activation, % at 2 µM; also: 0% is about no effect
Target sequence (P34981 whole entry, looked up): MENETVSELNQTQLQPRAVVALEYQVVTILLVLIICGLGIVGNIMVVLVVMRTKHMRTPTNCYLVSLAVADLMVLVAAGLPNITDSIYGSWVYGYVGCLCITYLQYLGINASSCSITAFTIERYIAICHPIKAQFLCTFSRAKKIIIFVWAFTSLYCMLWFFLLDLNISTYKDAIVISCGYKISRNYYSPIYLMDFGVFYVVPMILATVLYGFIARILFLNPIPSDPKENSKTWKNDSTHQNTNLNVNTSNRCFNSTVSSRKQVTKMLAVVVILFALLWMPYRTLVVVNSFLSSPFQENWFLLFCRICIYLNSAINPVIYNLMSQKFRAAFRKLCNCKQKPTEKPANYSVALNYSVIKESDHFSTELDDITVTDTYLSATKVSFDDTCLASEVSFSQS
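Steps: seed TRHR cells overnight; add fluo-8 no-wash Ca dye, RT 30 min–1.5 h; record 10 s baseline; pin-transfer compounds; monitor fluorescence 1 cycle/s for the agonist window. Calcium increases flag candidate agonists.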
TRHR PAM = qHTS for Small Molecule Agonists and Allosteric Enhancers of Human TRH Receptor: Primary Screen for Enhancers; 0.66% of 360,000 active; enhancement, % at 2 µM; AID 493056, 2011; TRHR cells, fluo-8 calcium fluorescence, EC20 TRH enhancement; in the data active = enhancement above about 30%; also: 0% is about no effect
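Enhancer read-out: after compound pinning and an initial kinetic agonist-mode read, an EC20 of TRH (10 nM final) was injected and fluo-8 calcium signal (Ex 480/Em 530) followed at 1 s/cycle for 100 cycles in TRHR-expressing cells.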
D1 PAM = Potentiators of Human D1 Dopamine Receptor: qHTS | AID 504651, 2011 | potentiation, % at 10 µM | 0.036% of 360,000 active | HEK293 TREx D1 cells, calcium flux, dopamine EC20 potentiation; in the data active = potentiation above about 30%; also: 0% is about no effect
LDHA inh = qHTS assay for inhibitors of human lactate dehydrogenase; 0.15% of 480,000 active; activity change, % (values are at about 110 or 230 µM); purified LDHA, NADH/diaphorase-resazurin fluorescence; active compounds read low; AID 1347041, 2019; L-lactate dehydrogenase A chain (Homo sapiens), P00338; in the data active = activity change below about -30%;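 also: plate controls were DMSO wells for no effect and wells without enzyme for full effect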
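Human LDH5 at 2 nM final in Tris HCl pH 7.4 with 0.06 mM NADH and 0.2 mM pyruvate, reacted 5 minutes at room temperature. Remaining NADH coupled via diaphorase/resazurin; resorufin fluorescence read at 0 and 20 minutes, normalized to enzyme-free and DMSO wells.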
D1 ag = Allosteric Agonists of the Human D1 Dopamine Receptor: qHTS; D(1A) dopamine receptor (Homo sapiens), P21728; HEK293 T-REx D1 cells, calcium flux, agonist mode; activation, % at 2 µM; 1% of 360,000 active; AID 504660, 2011; also: 0% is about no effect
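Agonism was scored from calcium flux recorded over 180 s (1 read/s) after pintool compound addition, following a 10-cycle baseline. Cells were inducible force-coupled HEK293 TREx D1, plated overnight at 30 C and loaded with no-wash calcium dye.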
D1 antagonist = Antagonist of Human D 1 Dopamine Receptor: qHTS; HEK293 TREx D1 cells, calcium flux, dopamine EC80; active compounds read low; activity change, negative = inhibition, % at 10 µM; 3.2% of 360,000 active; AID 504652, 2011; in the data active = activity change below about -30%; also: % is scaled to controls: 0 for no effect and ±100 for the full control effect
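Calcium flux readout: force-coupled, inducible Hek293 Trex D1 line, cells induced overnight at 30 C with tetracycline, dye-loaded 30–90 min at RT. Antagonism scored against EC80 dopamine challenge given 180 s after compound.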
Starred values were filed as active, the others as inactive; x = no result given; ! = not active in a repeat. Rule as the data show it, unless noted: active = activation above about 30%; inactive = the rest.

SMILES	TRHR ag	TRHR PAM	D1 PAM	LDHA inh	D1 ag	D1 antagonist
CCOC(=O)c1cc(S(=O)(=O)Nc2ccc3c(c2)OCCO3)[nH]n1	x	x	x	10	x	x
CCOc1ccc(CC(=O)NCCc2sc3nc(-c4ccc(OC)cc4)nn3c2C)cc1	0	-3	-1	-12	0	x
O=C(Nc1cccc(-n2cccn2)c1)C1CCCN(Cc2ccccc2F)C1 (stereo not given)	-1	-2	-8	-1	6	-36*
Nc1nc(C(F)(F)F)c(Br)c(=O)n1N	1	-24	-5	-6	1	-30*
CCOc1ccc(-c2noc(-c3nnn(-c4cccc(C)c4C)c3N)n2)cc1	x	x	x	2	x	x
COc1ccc(NC(=O)N(C2CCCCC2)C(C)c2ccco2)c(OC)c1 (stereo not given)	0	-19	-18	7	1	-78*
COc1cc2c(c(OC)c1OC)-c1c(cc3c(c1OC)OCO3)C1OC2[C@@H](C)[C@H]1C (stereo not given in full)	0	9	-2	0	2	-46*
COc1ccc(C)cc1CCNC(=O)c1ccc(NC(=O)CC2SC(N3CCCC3)=NC2=O)cc1 (stereo not given)	x	x	x	13	x	x
CC(=O)Nc1ccc(S(=O)(=O)Oc2ccc(C(=S)N3CCCCC3)cc2)cc1	0	-14	-9	-5	26	-33*
CC(Sc1ccccn1)C(=O)Nc1ccc(C(F)(F)F)cc1 (stereo not given)	x	x	x	-2	x	x
Cn1c(-c2c(N)n(C3CCCC3)c3nc4ccccc4nc23)nc2ccccc21	16	17	-5	-1	53*	-16
COc1ccc(Cl)cc1NCC(=O)NC(C)(C#N)C(C)C (stereo not given)	x	x	x	-5	x	x
COc1ccc(-n2nc3c(N4CCC(C(=O)NCc5ccccc5C)CC4)nnc(C)c3c2C)cc1	0	-14	12	-8	76*!	-2
CCCCn1c(N)c(N(CC)C(=O)c2cccc(C)c2)c(=O)[nH]c1=O	1	1	-5	-9	4	-1
O=C(COC(=O)C1CC1)c1c[nH]c2ccccc12	0	0	1	-1	-4	-11
O=C(CSc1nc(Cl)nc2nc[nH]c12)Nc1cccc(F)c1	x	x	x	-5	x	x
CCn1c2ccccc2c2nnc(SCC(=O)Nc3ccccc3OC)nc21	0	-5	-1	-3	5	-33*
CC(C)NC(=O)c1sc(=S)n2c1[nH]c(=O)c1ccc(C(=O)NCCc3ccc(Cl)cc3)cc12	0	-9	-11	-3	3	-59*
Cc1[nH]c2ccccc2c1C1c2ccccc2C(=O)N1CCC(C)C (stereo not given)	x	x	x	2	x	x
O=c1c(-c2ccccc2)c(-c2ccccc2)oc2cc(O)cc(O)c12	-3	-10	-1	4	40*	53
COc1cccc(-c2oc3ccc(C)cc3c(=O)c2O)c1	6	-3	-4	1	61*	2
COc1cccc(OC)c1C(=O)Oc1ccc2c(c1)O/C(=C\c1cccnc1)C2=O	x	x	x	-5	x	x
Cc1ccc(OCCCC(=O)N2CCN(S(=O)(=O)c3cccc(F)c3)CC2)cc1	-1	5	-4	-2	6	-33*
O=c1c2ccccc2sn1-c1cc(S(=O)(=O)N2CCOCC2)ccc1N1CCCCC1	x	x	x	1	x	x
Cc1ccc(COc2ccc(CNC(C)C)cc2)cc1	x	x	x	8	x	x
SMILES	TRHR ag	TRHR PAM	D1 PAM	LDHA inh	D1 ag	D1 antagonist
Cc1ccc(NC(=S)N2CCC(N(C)CC3CCCO3)CC2)cc1C (stereo not given)	0	31*	-8	-1	-3	-18
C#CCN1C(=O)S/C(=C/c2cn(CC(=O)O)c3ccccc23)C1=O	x	x	x	10	x	x
CC1=NN(C(=O)c2ccc(Cn3cc([N+](=O)[O-])cn3)cc2)C(O)(C(F)(F)F)C1 (stereo not given)	3	-8	-7	-4	42*	7
Cc1ccc2[nH]c(=O)c(CN(Cc3nnnn3Cc3ccccc3)C3CCCC3)cc2c1	0	33*	6	-3	-1	2
CCOC(=O)C1(CCOc2ccccc2)CCN(Cc2ccc(OC)c(O)c2)CC1	-1	-1	0	1	27	-71*
CCCCN(CCCC)CCCNC(=O)c1ccc2nc(N3CCCCC3)sc2c1	0	-5	-5	-2	1	-20
CCCCn1nc(C(=O)Nc2cccc(Cl)c2)c2ccccc2c1=O	x	x	x	11	x	x
O=C(Nc1ccccc1Br)c1cc2cc(Br)ccc2oc1=O	x	x	x	-11	x	x
CN(Cc1nc(Cc2ccccc2F)no1)Cc1cccc2ncccc12	0	1	-6	0	13	-40*
CCC1(c2ccccc2)NC(=O)N(CC(=O)N(CC(=O)Nc2ccccc2C(F)(F)F)Cc2ccco2)C1=O (stereo not given)	-1	4	1	0	44*	-13
CC(C)C(NC(=O)c1ccccc1Cl)C(=O)OCc1nc2scc(-c3ccccc3Cl)c2c(=O)[nH]1 (stereo not given)	-1	9	-3	-9	7	-10
CCCCn1c(CN2CCN(C(=O)OCC)CC2)nc2c1c(=O)n(C)c(=O)n2C	1	-5	-1	4	1	31
Cc1ccc(-c2nc(Nc3cccc(O)c3)c3ccccc3n2)cc1	3	7	-14	-2	7	-30*
COCCNc1ncnc2c1[nH]c1ccccc12	0	-4	-15	-9	9	-37*
CCOP(=O)(OCC)c1nc(-c2ccc(C)cc2)oc1N1CCOCC1	x	x	x	9	x	x
COc1ccc(Cl)cc1NC(=O)CN1CCC(n2nnc3cc(C)ccc32)CC1	0	0	-8	2	2	-37*
COc1ccccc1NS(=O)(=O)c1cccc(NC(=O)Nc2cccc(Cl)c2)c1	2	-6	-13	-5	12	-39*
O=C(O)C(c1c[nH]c2ccc(Br)cc12)N1CCN(c2nsc3ccccc23)CC1 (stereo not given)	x	x	x	7	x	x
Cc1sc(NC(=O)c2ccccc2)c(C(c2cccs2)N2CCN(C)CC2)c1C (stereo not given)	x	x	x	0	x	x
N#Cc1cccc(Oc2ccc(C3CCCCC3)cc2)c1C#N	x	x	x	-1	x	x
Cc1ccc(CNc2oc(COc3ccc(C)cc3)nc2C#N)cc1	x	x	x	10	x	x
COc1cc2cc(C(=O)N3CCc4ccccc4C3)[nH]c2cc1OC	-1	1	-7	-2	-1	-33*
CCOC(=O)C1CCN(C(=O)c2nc3nc(-c4ccco4)cc(C(F)(F)F)n3n2)CC1	x	x	x	-6	x	x
O=[N+]([O-])c1ccc(N/N=C/c2sc(N3CCOCC3)nc2-c2ccccc2)c(S(=O)(=O)Nc2ccc(Cl)cc2)c1	15	-2	-4	-3	62*	-35*
CC(=O)Nc1cccc(C(=O)O)c1O	x	x	x	-3	x	x
O=C(NC(=S)NCCC1=CCCCC1)c1cncc(Br)c1	0	-2	-7	-5	0	-32*
